# Experimental data published in PubChem BioAssay AID686979 (National Center for Advancing Translational Sciences (NCATS), 2013).
# Screen size: about 420,000 compounds; about 50,000 (12%) were called active. Roughly 26% stayed inconclusive and do not appear here. The sample as a whole holds a higher share of actives than the screen did. A number with no mark means an inactive call. Calls follow the shape of the dose curve; as a rule, active = well fitted inhibition curve with a large enough effect; inconclusive = small, poorly fitted or top-dose-only effect; inactive = flat fitted curve, though single readings scatter.
# Experiment: qHTS for Inhibitors of human tyrosyl-DNA phosphodiesterase 1 (TDP1): qHTS in cells in presence of CPT; also: nearly all actives have a fitted effect of over 55% in size
# Settings: chicken DT40 Tdp1-/-;hTDP1 cells + 20 nM CPT, ATP luminescence, 48 h; series mostly up to 46.2 µM; activity change, negative = growth inhibition: at the top concentration
# Excerpt: Human tyrosyl-DNA phosphodiesterase 1 (TDP1) is a novel repair gene, and we propose to use it as a new target for anticancer drug development. TDP1 is not an essential protein, but under treatment with topoisomerase I poison (camptothecin: CPT), TDP1 works as a critical factor for cell survival. To directly identify novel TDP1 inhibitors active in a cellular environment, we have knocked-out the Tdp1 gene in chicken DT40 cells (Tdp1-/-) and generated a complemented counterpart cells that contains a stable transfection of the human TDP1 gene (Tdp1-/-;hTDP1 cells). For the primary screen, Tdp1-/-;hTDP1 cells will be exposed to small molecules in the presence or absence of CPT, and their growth kinetics will be evaluated after 48 hours by measuring ATP activity. […] The hit compounds will then be evaluated in the presence or absence of CPT using Tdp1-/- cells. […] In tertiary assays, biochemical gel-based assays will be used to assess whether the hit compounds specifically target TDP1. To this end, we have screened this cell line against the MLSMR in two primary screens. In one screen we add CPT and in the other we screen in the absence of CPT; this AID represents the screen where CPT was present. NIH Chemical Genomics Center [NCGC] NIH Molecular Libraries Probe Centers Network [MLPCN] MLPCN Grant: MH095538 Assay Submitter (PI): Yves Pommier, NCI
# DT40-hTDP1 cells with 20 nM Camptothecin (add 20 microL of 1 mM CPT stock in 1 L of cell culture medium) were dispensed at 400 cells/5microL/well in tissue culture treated 1536-well white wall/solid bottom assay plates (Greiner Bio-One North America, NC, U.S.A.) using a Multidrop Combi 8 channel dispenser (Thermo Fisher, Waltham, MA, USA). 23 nL compounds and controls were transferred using the pin tool (Kalypsys, San Diego, CA, USA) to the assay plates. The assay plates were then incubated at 37 masculineC for a minimum 48 hr. Three microL of Cell Titer Glo solution was added to the plates and incubated at RT in dark for 30 min. Luminescence was read using ViewLux (Perkin Elmer) with 1 sec exposure slow speed, high gain and 2x binning.
# % is scaled to controls: 0 for no effect and ±100 for the full control effect; potency is read from the fitted curve at half-maximal effect.
Structure (SMILES),Potency,"activity change, negative = growth inhibition"
CCOC(=O)N1CCN(C(=O)COC(=O)c2cccc(S(C)(=O)=O)c2)CC1,–,-0.23%
CSc1nnc(CNC(=O)c2ccccc2)n1-c1ccc(F)cc1,–,-0.846%
O=C(c1ccco1)n1nc(-c2ccc(Cl)cc2)nc1NCc1ccccc1,18.4 µM (active),–
COc1cccc(-n2cc(C(=O)O)c3ccccc3c2=O)c1,–,-10.9%
O=C(CSc1nnc(Nc2ccccc2F)s1)NC1CCCC1,–,-19.6%
C[C@H]1CN([C@@H](C)CO)C(=O)c2cc(Br)cnc2O[C@H]1CN(C)S(=O)(=O)c1cccs1,–,-17.2%
CCc1nc(N2CCN(C(C)=O)CC2)c2c3c(sc2n1)CCCC3,–,-8.38%
CC(=O)Nc1ccc(S(=O)(=O)Nc2ccc(N3CCCCC3)cc2)cc1,4.61 µM (active),–
COc1ccccc1C(=O)NC(=S)Nc1ccccc1N1CCCCC1,–,-23.6%
CC(=O)Nc1ccc(NC(=O)CCCNC(=O)c2ccc(Cl)cc2)cc1,–,-1.54%
CCOC(=O)N1CCN(C(=O)C2CCN(S(=O)(=O)c3cc(Cl)ccc3OCC)CC2)CC1,–,-3.7%
O=C(CN1CCC(NC(=O)C2CC2)CC1)Nc1ccccc1[N+](=O)[O-],–,-6.93%
O=C(OCc1ccc([N+](=O)[O-])cc1)c1ccccn1,–,7.01%
O=C(NC1CCCC1)C1CCN(C(=O)Nc2cccc(Cl)c2)CC1,–,0.714%
CN(C)c1ccc(/C=C/C(=O)c2ccc(C(C)(C)C)cc2)cc1[N+](=O)[O-],23.1 µM (active),–
O=C(Cc1ccccc1)Nc1c(Cl)ccc2nsnc12,–,-1.89%
COc1cccc(OCCCN2CCCCCC2)c1,–,7.79%
COc1cc(OC)cc(-c2c(C#Cc3ccsc3)c3cc(-c4ccc(OC)cc4F)ccc3n2C)c1,–,-8.28%
CCC1C(=O)c2ccccc2N(C)C1=O (stereo not drawn),–,15.8%
CCOC(=O)N1CCC(Nc2c(NCCCN3CCN(CC)CC3)c(=O)c2=O)CC1,–,2.44%
Cc1cc(C(=O)OCC(=O)N2C(C)CCCC2C)c2ccccc2n1 (stereo not drawn),–,2.32%
Cc1ccc(S(=O)(=O)/N=C(\N)c2ccc(F)cc2)cc1,inactive,–
NC(=O)c1ccc(Nc2ccc3c(c2)CCC3)c([N+](=O)[O-])c1,–,2.21%

Structure (SMILES),Potency,"activity change, negative = growth inhibition"
O=C(c1cccc(-n2cccc2)c1)N1CCN(S(=O)(=O)c2ccc(F)cc2)CC1,–,-14.8%
Cc1cc(C)c(S(=O)(=O)NCC(c2ccc3c(c2)OCO3)N2CCOCC2)c(C)c1 (stereo not drawn),–,-0.185%
O=C(Nc1cccc(C(F)(F)F)c1)c1ccc(N2CCNCC2)c([N+](=O)[O-])c1,14.6 µM (active),–
Cc1ccc(S(=O)(=O)NCC(=O)OCC(=O)N2CCc3ccccc32)cc1,–,-5.65%
O=C(CCn1c(=S)[nH]c2ccccc2c1=O)NCCCN1CCCC1=O,–,4.25%
CCOc1ccc(CN2CCN(Cc3ccc4cc(F)ccc4n3)CC2CCO)cc1 (stereo not drawn),–,-4.39%
Cc1c(Cl)cccc1NC(=O)C1CCCN(C(=O)c2cnn(-c3ccccc3)c2-n2cccc2)C1 (stereo not drawn),23.1 µM (active),–
CCN(CC)c1ccc(/C=N/NC(=O)CNC(=O)c2cccnc2)cc1,–,31.8%
O=C(O)/C=C/c1cn(Cc2ccccc2)nc1-c1cccs1,–,1.59%
CCOc1ccc(C2C(C#N)=C(N)N(N(C)C)C3=C2C(=O)CCC3)cc1 (stereo not drawn),–,-4.52%
C[C@@H]1CN([C@@H](C)CO)S(=O)(=O)c2ccc(C#Cc3cccc(F)c3)cc2O[C@H]1CN(C)S(=O)(=O)c1cn(C)cn1,18.4 µM (active),–
Cc1ccc(/C=N/NC(=O)C2=NNC(c3ccccc3)(c3ccccc3)C2)c(O)c1,4.61 µM (active),–
CN(C)c1ccc(C(CNS(=O)(=O)c2cc(F)ccc2F)N2CCOCC2)cc1 (stereo not drawn),–,-9.33%
COc1ccc(Nc2ccc([N+](=O)[O-])cn2)cn1,–,2.83%
O=C(NCc1ccncc1)C1CCN(C(=O)c2cccc(Cl)c2)CC1,–,3.42%
O=C(c1ccc(F)cc1)N1CCC(n2nnc3ccccc32)CC1,–,1.92%
COc1ccc(OC)c(/C=N/NC(=O)c2ccc[n+](CC(=O)c3ccccc3)c2)c1,–,-15.7%
Cc1cc2c(cc1C)N(Cc1ccccc1)C1=NCCCN12,13 µM (active),–
O=C(Oc1ccc([N+](=O)[O-])cc1)c1ccc2ccccc2n1,–,-16.8%
COc1ccc(C)cc1NC(=O)CSc1cccc[n+]1[O-],–,1.37%
Cc1onc(-c2ccccc2Cl)c1C(=O)NCCn1ccc2ccccc21,–,-18.3%
Cc1ccc(-c2nnn(CC(=O)N(Cc3ccco3)C(C(=O)NC(C)(C)C)c3ccncc3)n2)o1 (stereo not drawn),–,20.6%
O=C(c1ccc2c(c1)C(=O)N(Cc1ccncc1)C2=O)N1CCN(S(=O)(=O)c2ccc(OC(F)(F)F)cc2)CC1,inactive,–

Structure (SMILES),Potency,"activity change, negative = growth inhibition"
CCOc1ccc(NC(=O)CN(C)C(=O)CCSc2ccc(F)cc2)cc1OCC,–,-29.6%
CC(=O)c1ccc[n+](C(C)CCC(C)[n+]2cccc(C(C)=O)c2)c1 (stereo not drawn),–,22.8%
CC1CCCN(c2cc3c(cc2F)c(=O)c(S(=O)(=O)c2cccc(Cl)c2)cn3Cc2ccccc2)C1 (stereo not drawn),–,0.498%
N=c1c2c(-c3ccccc3)c(-c3ccccc3)n(Cc3ccccc3)c2ncn1CCCO,10.3 µM (active),–
Cc1ccnc(SCC(=O)Nc2cccc(S(=O)(=O)N3CCOCC3)c2)n1,–,-17.4%
COc1ccc(CC(NC(C)=O)C(=O)NC2CCN(C(=O)c3ccc(Cl)cc3)CC2)cc1 (stereo not drawn),–,8.85%
O=C(NCc1ccccc1)[C@H]1C[C@@H]1[C@H](NP(=O)(c1ccccc1)c1ccccc1)c1ccccc1,18.4 µM (active),–
CCOC(=O)Cn1c(=O)n(Cc2ccc(OC)cc2)c(=O)c2cccnc21,–,19.7%
Cc1ccc(C)c(-c2nnc(NC(=O)CS(=O)(=O)c3ccccc3)o2)c1,11.6 µM (active),–
Cc1csc(=O)n1CCC(=O)OCC(=O)NNC(=O)c1ccc(Br)cc1,–,3.49%
C/C(=N\Nc1nc(N2CCOCC2)nc(N2CCOCC2)n1)c1ccc([N+](=O)[O-])cc1,–,9.59%
CC(=O)c1ccc(S(=O)(=O)N2CCC3(CC2)OCCO3)cc1,–,-1.56%
CCCCOc1ccc(NC(=O)[C@@H]2CCCN2C(=O)C2CCN(S(=O)(=O)c3ccc(C)cc3)CC2)cc1,–,13.9%
COc1ccc(C(=O)NCc2ccccc2C)cc1S(=O)(=O)NC1CCCC1,–,-4.79%
CCC(=O)Nc1ccc(C(=O)Nc2cccc(OC)c2)cc1,–,5.12%
CC(Sc1nc2cc(Cl)ccc2s1)C(=O)Nc1ccc2c(c1)OCO2 (stereo not drawn),–,5.21%
CCCCC12CN3CC(C)(CN(C1)C3c1ccc(O)c(OC)c1)C2=O (stereo not drawn),–,-2.88%
O=S(=O)(c1ccc(Br)cc1)c1nc(-c2ccccc2)oc1N1CCOCC1,–,-29.8%
COc1cc(OC)c(C(=O)N2CCCC2)cc1OC,–,22.1%
COc1cc(SC)ccc1C(=O)Nc1nc(C)cs1,20.6 µM (active),–
COc1ccc(CNS(=O)(=O)c2ccc(-c3cnc(C4CC4)o3)cc2)cc1,14.6 µM (active),–
CCN(CC)CCCNC(=O)CCn1nc(-c2ccc(Cl)cc2)ccc1=O,–,22.6%
